The campaign covered roughly 2,200 compounds. About 1,200 (55%) were called active. So high a share suggests a set chosen from earlier hits. The list shows a part of the results. A number with no mark means an inactive call. No cut-off is given here; in the data, nearly all actives have IC50 up to about 92 µM.

The test in a line: counter assay for TAg ATPase ADP read-out – biochemical, ADP-Hunter, fluorescence, counter-screen (AID 2501).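 For inhibition: 0% = enzyme with vehicle and 100% = reference inhibitor wells; higher means more inhibition.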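 Note: purified T antigen ATPase.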 Particulars: series mostly up to 100 µM; inhibition: at the top concentration. On the technique in general: A counterscreen serves to expose hits that act by an unwanted route or on another target.
Turning to `CCC(C)[C@H](N)c1nnc(SCC(=O)Nc2cccc(Cl)c2)o1` (stereo partly drawn), the “inhibition” value was -16.3%. Take `O=C(c1ccc2ccccc2c1)N1CCN(c2ccc(O)cc2)CC1`: the IC50 was 4.79 µM (active). Turning to `COc1ccc(N=c2scc(C)n2CCCN2CCCC2=O)cc1`, the IC50 is 6.36 µM (active). Turning to `CS(=O)(=O)c1ccc(N)c(SSc2cc(S(C)(=O)=O)ccc2N)c1`, the “inhibition” value is 23.8%. Take `COc1cc(/C=C2\C(=O)NN(c3ccccc3)C2=O)cc([N+](=O)[O-])c1O`: the half-maximal inhibitory concentration (IC50) was 59.3 µM (active).

On to `Cc1c(Cl)cccc1NC(=S)N(CCN(C)C)C(C)c1ccco1` (stereo not drawn), for which the “inhibition” value is 8.35%. Regarding `O=C1NN(c2cccc(Br)c2)C(=O)/C1=C\c1ccc(O)cc1`, the IC50 was 11.6 µM (active). Take `CCOC(=O)/C=C/C(=O)OCC(=O)NCc1ccccc1`: the “inhibition” value is -8.77%. Turning to `COc1ccc(C2CC(=O)C(C(c3ccc(O)cc3)C3C(=O)CC(c4ccc(OC)cc4)CC3=O)C(=O)C2)cc1` (stereo not drawn), the “inhibition” value was 1.91%. Take `Cc1cccc(NC(=S)N2CCCN(c3ncccc3[N+](=O)[O-])CC2)c1`: the “inhibition” value is -0.13%. Regarding `CC1=C(C#N)C(=O)N(C2CCS(=O)(=O)C2)C(=O)/C1=C\c1ccco1` (stereo not drawn), the IC50 is 82 µM (active). Regarding `O=C1ON=C(c2ccccc2)/C1=C/c1ccccc1`, the “inhibition” value is 5.34%. The same measure, in the same setting: in the case of `CNc1ccc(/C=C(\C#N)C(=O)Nc2ccccn2)cc1[N+](=O)[O-]` it was 9.32%. For the compound `Cc1[nH]nc2c1C(C(C)c1ccccc1)C(C#N)=C(N)O2` (stereo not drawn), the “inhibition” value was -5.83%. For `CN(C)c1ccc(N=c2sc3ccccc3n2C)cc1`, the IC50 is 7.65 µM (active). For the compound `COc1c(O)ccc2c1CN1CCc3cc4c(cc3C1C2)OCO4` (stereo not drawn), the “inhibition” value was 23.5%.

For `Cc1cc(O)ccc1N/C=C1\CCCC1=O`, the IC50 was 10.2 µM (active). As to `CSc1nnc(-c2ccc(O)cc2)n1C`, the IC50 is 27.5 µM (active).

`CC(C)(C)NC(=O)COC(=O)c1cc(F)c(F)cc1Cl`: the “inhibition” value is 0.35%. As to `Oc1ccc(/C=N/NC(=S)Nc2cccnc2)cc1`, the IC50 was 0.9 µM (active). As for `CCOC(=O)c1c(NC(=O)c2ccc(S(=O)(=O)N(C)CC3CCCO3)cc2)sc2c1CC(C)(C)NC2(C)C` (stereo not drawn), the “inhibition” value is 0.64%. As for `COc1cc(/C=N\Nc2nc(-c3cccs3)c(NC(C)=O)s2)ccc1O`, the half-maximal inhibitory concentration (IC50) was 4.67 µM (active).

For the compound `COc1ccc(Nc2nc(-c3ccc4c(c3)NC(=O)CO4)cs2)cc1`, the “inhibition” value is 23.8%. Same read-out and setting: in the case of `C[C@]12CC[C@@H]3c4cc(O)c(O)cc4CC[C@H]3[C@@H]1CC[C@@H]2O` it was 12.5%.

As for `CCN1C(=O)C2(C(C(=O)c3cc4ccccc4o3)=C(O)C(=O)N2CCCN(C)C)c2ccccc21` (stereo not drawn), the half-maximal inhibitory concentration (IC50) is 31.5 µM (active). Consider `N#Cc1c(-c2ccco2)c2c([nH]c1=S)CCCC2`, for which the IC50 is 95.5 µM (active). For `O=C(N/N=C/c1ccc(O)c(O)c1)c1cccc(S(=O)(=O)N2CCCC2)c1`, the half-maximal inhibitory concentration (IC50) was 4.88 µM (active). Take `O=c1cc(CN2CCN(Cc3ccccc3)CC2)c2ccc(O)c(O)c2o1`: the IC50 is 10.9 µM (active). Consider `O=c1oc2cc(O)ccc2c2ccccc12`, for which the half-maximal inhibitory concentration (IC50) was 8.47 µM (active). For `COc1cnc(-c2ccccn2)nc1Oc1ccc(Cl)c2ccccc12`, the “inhibition” value was -37.7%. Consider `O=C1ON=C(c2ccccc2)/C1=C/c1ccc(O)c(O)c1`, for which the IC50 is 7.26 µM (active). In the case of `O=c1cc(-c2ccccc2Cl)oc2cc(O)cc(O)c12`, the “inhibition” value is -10.2%. Still for that read-out and setting: to `O=C(CNC(=O)c1ccccc1)OCc1ccc([N+](=O)[O-])cc1` belongs 1.14%. For `COc1ccc(C(=O)N2CCN(C(=O)C3COc4ccccc4O3)CC2)cc1` (stereo not drawn), the “inhibition” value was -0.44%. As for `COc1cc(/C=N/Nc2nc3ccccc3o2)cc(OC)c1O`, the IC50 is 6.58 µM (active). Consider `COc1ccc(-c2cc(=O)oc3c(O)c(O)ccc23)cc1`, for which the IC50 is 8.96 µM (active). For `CCOc1ccccc1NC(=O)COC(=O)c1cccc(-c2ccc(OC(C)=O)cc2)c1`, the “inhibition” value is 24.5%. `Oc1c(C(c2ccco2)N2CCN(C(c3ccccc3)c3ccccc3)CC2)sc2ncnn12` (stereo not drawn): the “inhibition” value was -1.94%. On the same count and under the same terms, to `C=C(C)C(=O)O[C@H]1C/C(C)=C\C(=O)/C=C(\C)[C@H](O)[C@@H]2OC(=O)C(=C)[C@@H]21` belongs -21.3%. With `COc1ccc(N=Cc2c[nH][nH]c2=O)cc1`, the IC50 was 9.97 µM (active). Consider `N#C/C(C(=O)Nc1ccc(Cl)cc1)=C(/S)Nc1ccccc1`, for which the IC50 was 21.8 µM (active). Take `CC(C(=O)Nc1ccccc1Cl)N(c1ccccc1)S(C)(=O)=O` (stereo not drawn): the “inhibition” value was 15.5%.

For the compound `O=S1(=O)N=C(Nc2ccc(O)cc2)c2ccccc21`, the IC50 was 3.57 µM (active). As for `COc1cc(/C=N/NC(=O)c2cccc(S(=O)(=O)N3CCCC3)c2)ccc1O`, the concentration for half-maximal inhibition (IC50) is 4.27 µM (active). Take `N#Cc1c(N)sc(=S)c2c1CCCCC2`: the “inhibition” value was 22.4%. In the case of `O=C1CNC(=S)N1CCc1ccc(O)c(O)c1`, the half-inhibitory concentration (IC50) was 10.7 µM (active). Take `CCOc1ccccc1N1CSC2=C(C#N)C(c3c(OC)ccc4ccccc34)CC(=O)N2C1` (stereo not drawn): the IC50 is 81.2 µM (active). For `Cc1ccc(N/C(C(Cl)=C(Cl)Cl)=C(/Cl)[N+](=O)[O-])c(C)c1`, the “inhibition” value was 13.1%. Turning to `CCn1c(SCC(=O)Nc2cccc(C(C)=O)c2)nnc1C(C)C`, the “inhibition” value was 22.6%. On to `Cc1ccc(-c2nc3ncccn3c2NC2CCCCC2)o1`, for which the IC50 is 6.91 µM (active). The same measure, in the same setting: to `Cc1cc(C)n2nc(C(=O)N/N=C/c3ccc(O)cc3)nc2n1` belongs 2.32 µM (active); to `O=c1cc(CN2CCN(c3ccc(O)cc3)CC2)nc2scc(-c3ccccc3)n12`, 9.38 µM (active). In the case of `Cc1cc2c(n1-c1ccc(C(=O)O)cc1)CCCCC2`, the “inhibition” value is 13.9%.

What is called inhibition is the drop in the measured response relative to a control, in per cent. What is called IC50 is the concentration at which inhibition is half-maximal.

Values taken from PubChem BioAssay AID2501 (Southern Research Specialized Biocontainment Screening …, 2010).
